Source: PubChem (National Center for Advancing Translational Sciences (NCATS))
Cycloheximide cs: counter-screen for Shiga toxin inhibitors: cycloheximide protein synthesis inhibition; cell reporter, cycloheximide protein synthesis inhibition counterscreen; 12% of 300,000 active; max response, %; in the data active means max response mostly above about 13%, no sharp cut-off; inactive means mostly below about 14%; further: read at 38.3 µM for the half of the compounds with a filed dose; 0% is about no effect
Marburg entry inh: inhibitors of Marburg virus binding or cell entry; Marburg virus pseudotyped entry inhibition, cell reporter; Potency, µM (titrated, usually from 37.8 µM), for inactives: top-dose activity change, negative = inhibition, most hits filed as inhibitors; 1.8% of 300,000 active; calls by dose curve; tested in HEK293 cells; further: potency means the concentration at half of the fitted maximal effect; on the % scale 0 is the no-effect control and ±100 the full control effect
Lassa entry inh: blocks Lassa virus binding to or entry into cells; Lassa virus pseudotype entry inhibition, cell reporter; Potency, µM (top dose mostly 37.9 µM), without a hit: top-dose activity change, negative = inhibition, usual class: inhibitors; 1.2% of 300,000 active; calls by dose curve; tested in HEK293 cells; further: potency means the concentration at half of the fitted maximal effect; on the % scale 0 is the no-effect control and ±100 the full control effect; nearly all actives have a fitted effect of over 50% in size
Shiga inhibitor: inhibitors of Shiga toxin in Vero cells | Vero cells, Shiga toxin protein synthesis inhibition reporter | inhibition, % at 38.7 µM | 9.2% of 290,000 active | AID 2315; in the data active means inhibition mostly above about 28%, no sharp cut-off; inactive means mostly below about 43%; further: 0% is about no effect
HCV inh: HCV inhibition | 3.4% of 340,000 active | Potency, µM (highest dose often 41.8 µM), inactives show at the highest dose activity change, negative = inhibition, most hits filed as inhibitors | Huh7.5.1 HCVcc-Cre infection, luciferase reporter, 44 h; active means well fitted inhibition curve with a large enough effect; inconclusive means small, poorly fitted or top-dose-only effect, or another doubt; inactive means no such curve, though single readings can be large or run the other way; further: potency means the concentration at half of the fitted maximal effect; on the % scale 0 is the no-effect control and ±100 the full control effect
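Infectious HCV cell culture screen: compound-treated cells (1,000/well, pre-plated 4 h) are infected with HCVcc-Cre at roughly 0.5 moi and grown 44 h. Infection is quantified by luciferase signal after 15 min substrate incubation at room temperature.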
FMDV inh: foot and mouth disease virus antiviral activity. 1.2% of 410,000 active. AID 1159524. FMDV antiviral cell-based qHTS. Potency, µM (titrated, usually from 57.9 µM), without a hit: at the top dose activity change, negative = inhibition, hits mostly inhibitors; calls by dose curve; tested in HEK293T cells; further: read-out not given here; potency means the concentration at half of the fitted maximal effect; on the % scale 0 is the no-effect control and ±100 the full control effect; nearly all actives have a fitted effect of over 45% in size
Starred values were filed as active, the others as inactive; ? = inconclusive; . = no result shown; [ ] = dose if it differs, or a comment. An excerpt weighted towards active compounds, which were near 13% of everything screened.

SMILES	Cycloheximide cs	Marburg entry inh	Lassa entry inh	Shiga inhibitor	HCV inh	FMDV inh
CC(/C=N/n1cnnc1)=C\c1ccccc1	-1	-6%	5%	-9	24%	-13%
CC(C)(C)c1cc(CCC(=O)NCCc2ccccn2)cc(C(C)(C)C)c1O	12	-28%[46.1 µM]	.	18	?	0%
O=C(CCC1N=C2c3ccccc3N=C(SCc3cccc(Cl)c3)N2C1=O)NCc1ccco1 (stereo unspecified)	15*	-55%	?	24	?	-18%
Cc1ccsc1C(=O)OCC(=O)Nc1nnc(-c2ccccc2)o1	.	6%	0%	.	14%	-5%
O=C(c1ccc(Br)cc1)N(Cc1ccco1)C1CCS(=O)(=O)C1 (stereo unspecified)	-3	-12%[46.1 µM]	18%[46.1 µM]	20	18%	-12%
COc1ccccc1NC(=O)c1c(NC(=O)Cc2ccccc2)sc2c1CCC(C(C)(C)C)C2 (stereo unspecified)	.	2%[46.1 µM]	18%[46.1 µM]	.	.	-12%
Cc1oc(-c2ccc(Cl)cc2)nc1CN1CCCC(C(=O)NCCCN2CCOCC2)C1 (stereo unspecified)	-3	?	?	-3	6.3µM*	0%
O=c1/c(=C\c2ccc(O)cc2)sc2n1C(c1ccccc1)C(c1ccccc1)=NN=2 (stereo unspecified)	13	-1%	-20%	7	0%	?
Cc1cc(NC(=O)C2CC(c3ccc(F)cc3)=NO2)no1 (stereo unspecified)	-3	.	.	-11	3%	5%
COc1cc(C)ccc1OCc1cc(C(=O)NCc2ccncc2)no1	59*	?	-4%	107*	-6%	30%
COc1cc2c(C#Cc3cccnc3)c(-c3ccsc3)oc(=O)c2cc1OC	.	.	.	.	6.3µM*	-17%
CCCC(=O)N(CCN1CCOCC1)c1nc2c(OC)ccc(C)c2s1	14	3%[46.1 µM]	-10%[46.1 µM]	-3	-16%	-20%
Cc1ccc(C(=O)NC2CCSC2=O)cc1 (stereo unspecified)	2	29%	18%	-7	-5%	.
Cc1ccc2nc(-c3ccc(NC(=O)CSc4nc(N)cc(=O)[nH]4)cc3)sc2c1	30*	.	.	94*	-24%	15%
CN(C)/C=C/C(=O)c1ccc(S(=O)(=O)c2ccccc2)cc1	10	-1%[46.1 µM]	11%	34	17%	2%
COc1ccccc1-c1ccc(SCc2ccc([N+](=O)[O-])cc2)nn1	24	10µM*	?	26	?	-14%
O=C(Nc1ccc(NC(=O)C2CC2)cn1)c1ccccc1	26*	?	5.6µM*	43*	10%	-19%
CC1=CC(C)(C)N=C(Nc2ccc(C)cc2)S1	50*	?	17%	44	10%	.
Cc1cc(Cl)ccc1NC(=O)c1cc2ccccn2n1	.	.	?	.	.	-5%
O=C(Cc1ccccc1)c1ccc(Cl)cc1	32*	?	-34%	60*	18%	0%
c1ccc(Oc2ccc(-c3ccn[nH]3)cc2)cc1	37*	?	1%	69*	-16%	62%
O=C(CCN1CCN(c2ccccc2)CC1)Nc1ccccc1	-3	.	.	-5	1%	-7%
COc1ccc(OCC(=O)N2CCC(Cc3ccccc3)CC2)cc1	-2	29%[46.1 µM]	?	19	-5%	-10%
COc1ccc(CCN2CC(C(=O)NCCc3ccccc3C(F)(F)F)CCC2=O)cc1 (stereo unspecified)	66*	.	.	70*	-17%	45%
CC(=O)Nc1ccc(Nc2nc(-c3sc(C)nc3C)cs2)cc1	11*	-40%	?	53	?	32µM*
SMILES	Cycloheximide cs	Marburg entry inh	Lassa entry inh	Shiga inhibitor	HCV inh	FMDV inh
O=C(NCC1CCCN(C(=O)CN2CCCCC2)C1)c1ccccc1Cl (stereo unspecified)	26*	13%[46.1 µM]	35%[46.1 µM]	31	-3%	28%
CCOc1ccccc1NC(=O)c1cc2ccccc2o1	.	.	.	.	.	24%
C/C(=N\NC(=O)C(C)Oc1ccc([N+](=O)[O-])cc1)c1ccccn1 (stereo unspecified)	-3	?	12µM*	-7	?	-26%
C[C@H](CO)N1C[C@H](C)[C@@H](CN(C)C(=O)Nc2ccc3c(c2)OCO3)Oc2c(NC(=O)C3CC3)cccc2C1=O	.	.	.	.	41%	28%
CCCCc1nc2cc(C(=O)N3CCN(c4cnccn4)CC3)ccc2o1	11	?	?	11	-1%	6%
CCOc1ccc(C(NC(=O)CC)c2c(O)ccc3ccccc23)cc1 (stereo unspecified)	-1	.	.	-10	15%	12%
CC1=C(C(=O)NCCc2ccc(Cl)cc2)C2(CCCCC2)OC1=O	.	.	3%[46.1 µM]	.	.	-8%
Fc1cccc(/C=N/Nc2cc(N3CCOCC3)ncn2)c1	23*	?	?	25*	?	65%
COc1ccc(N=Cc2c(O)c3ccccc3oc2=O)cc1	32*	-1%	.	61*	?	11%
Cc1cc(C(=O)N/N=C/c2ccc(-c3ccc([N+](=O)[O-])cc3Cl)o2)n[nH]1	-3	.	.	-3	?	?
CCOc1ccc(NC(=O)c2cnccn2)cc1	18*	?	?	18*	0%	-27%
CCC(CC)NC(=O)c1cccc(Oc2ccccc2)c1	19	-20%[46.1 µM]	-1%	31*	?	10%
CCC1=NN(C(=O)c2ccc(Br)cc2)C(O)(c2ccc(C)cc2)C1 (stereo unspecified)	33*	?	0%	32*	-8%	8%
O=C(c1ccc(F)cc1)C(Cc1ccccc1)N1CCCCC1 (stereo unspecified)	35*	0%	18%	69*	25%	39%
CC(C)(C)c1cc(NC(=O)CCl)n(-c2ccccc2)n1	-1	?	?	-8	?	?
O=C(Nc1ccc(N2CCN(C(=O)c3ccco3)CC2)cc1)c1ccco1	12*	?	15%	43	5%	24%
O=C(N/N=C/c1ccoc1)c1ccc(Cl)cc1	-3	.	.	-14	1%	0%
